Data reported in PubChem BioAssay AID1159580 (chemical genetic matrix, 2015).
In all, about 5,500 compounds went through this assay and about 2,000 (36%) were called active. About 18% were inconclusive and are not listed. No stated cut-off is given here; in the data, active means normalized growth mostly below about 0.91 (no sharp cut-off); inconclusive means no clear call, values can overlap the other calls; inactive means mostly above about 0.92. This is one part of the list.

Assay: chemical genetic growth profiling, strain panel (AID 1159580);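 further: tested at 20 µM; growth read once vehicle control cultures reached saturation at 30 °C; 1 = growth at the plate median or of vehicle wells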
Conditions: growth OD

Measured: normalized growth

COc1cc([C@@H]2c3cc4c(cc3[C@H](O)[C@H]3COC(=O)[C@@H]23)OCO4)cc(OC)c1OC
inactive: S. cerevisiae deletion strains, locus YKL009W, strain mrt4, stronger effect = lower value 1 | S. cerevisiae deletion strains, locus YKL068W, stronger effect = lower value 0.977 | S. cerevisiae deletion strains, locus YKL085W, strain MDH1 (second series), stronger effect = lower value 1 | S. cerevisiae deletion strains, locus YKL085W, strain MDH1, stronger effect = lower value 1 | S. cerevisiae deletion strains, locus YKL160W, strain elf1, stronger effect = lower value 1.02 | S. cerevisiae deletion strains, locus YKR001C, strain vps1, stronger effect = lower value 0.978 | S. cerevisiae deletion strains, locus YKR026C, strain gcn3, stronger effect = lower value 1.02 | S. cerevisiae deletion strains, locus YKR091W, strain srl3, stronger effect = lower value 1.02 | S. cerevisiae deletion strains, locus YLL001W, strain dnm1, stronger effect = lower value 1.01 | S. cerevisiae deletion strains, locus YLL026W, stronger effect = lower value 1.01 | S. cerevisiae deletion strains, locus YLL041C, strain sdh2, stronger effect = lower value 1.02 | S. cerevisiae deletion strains, locus YLR027C, strain aat2, stronger effect = lower value 1.03 | S. cerevisiae deletion strains, locus YLR039C, strain RIC1, stronger effect = lower value 0.996 | S. cerevisiae deletion strains, locus YLR058C, strain SHM2, stronger effect = lower value 1.01 | S. cerevisiae deletion strains, locus YLR102C, strain apc9, stronger effect = lower value 0.984 | S. cerevisiae deletion strains, locus YLR113W, strain HOG1, stronger effect = lower value 0.997 | S. cerevisiae deletion strains, locus YLR221C, strain rsa3, stronger effect = lower value 0.999 | S. cerevisiae deletion strains, locus YLR258W, strain gsy2, stronger effect = lower value 1.02 | S. cerevisiae deletion strains, locus YLR262C, strain YPT6 (second series), stronger effect = lower value 1.04 | S. cerevisiae deletion strains, locus YLR262C, strain YPT6, stronger effect = lower value 0.991 | S. cerevisiae deletion strains, locus YLR268W, strain sec22, stronger effect = lower value 0.971 | S. cerevisiae deletion strains, locus YLR320W, strain mms22, stronger effect = lower value 1.01 | S. cerevisiae deletion strains, locus YLR330W, strain CHS5, stronger effect = lower value 0.998 | S. cerevisiae deletion strains, locus YLR342W, strain FKS1 (second series), stronger effect = lower value 1.02 | S. cerevisiae deletion strains, locus YLR342W, strain FKS1, stronger effect = lower value 1.02 | S. cerevisiae deletion strains, locus YLR357W, strain rsc2, stronger effect = lower value 1.02 | S. cerevisiae deletion strains, locus YLR370C, strain arc18, stronger effect = lower value 1.03 | S. cerevisiae deletion strains, locus YLR371W, strain rom2, stronger effect = lower value 0.972 | S. cerevisiae deletion strains, locus YLR384C, strain iki3, stronger effect = lower value 1.02 | S. cerevisiae deletion strains, locus YLR418C, strain cdc73, stronger effect = lower value 1.05 | S. cerevisiae deletion strains, locus YML016C, strain PPZ1, stronger effect = lower value 0.997 | S. cerevisiae deletion strains, locus YML032C, strain rad52, stronger effect = lower value 1.02 | S. cerevisiae deletion strains, locus YML120C, strain ndi1, stronger effect = lower value 1.01 | S. cerevisiae deletion strains, locus YML124C, strain tub3, stronger effect = lower value 0.993 | S. cerevisiae deletion strains, locus YMR058W, strain fet3, stronger effect = lower value 1.02 | S. cerevisiae deletion strains, locus YMR078C, strain ctf18, stronger effect = lower value 0.991 | S. cerevisiae deletion strains, locus YMR125W, strain sto1, stronger effect = lower value 1.02 | S. cerevisiae deletion strains, locus YMR129W, stronger effect = lower value 1.02 | S. cerevisiae deletion strains, locus YMR205C, strain PFK2, stronger effect = lower value 1.02 | S. cerevisiae deletion strains, locus YMR223W, strain ubp8, stronger effect = lower value 1.01 | S. cerevisiae deletion strains, locus YMR231W, strain pep5, stronger effect = lower value 1.03 | S. cerevisiae deletion strains, locus YMR263W, strain SAP30, stronger effect = lower value 1.01 | S. cerevisiae deletion strains, locus YMR307W, strain GAS1, stronger effect = lower value 1.05 | S. cerevisiae deletion strains, locus YNL067W, strain RPL9B, stronger effect = lower value 1.01 | S. cerevisiae deletion strains, locus YNL071W, strain lat1, stronger effect = lower value 1.02 | S. cerevisiae deletion strains, locus YNL153C, strain GIM3, stronger effect = lower value 1.03 | S. cerevisiae deletion strains, locus YNL183C, strain NPR1, stronger effect = lower value 0.904 | S. cerevisiae deletion strains, locus YNL209W, strain ssb2, stronger effect = lower value 1.01 | S. cerevisiae deletion strains, locus YNL233W, strain BNI4, stronger effect = lower value 1.01 | S. cerevisiae deletion strains, locus YNL248C, strain rpa49, stronger effect = lower value 1.01 | S. cerevisiae deletion strains, locus YNL250W, strain rad50, stronger effect = lower value 0.95 | S. cerevisiae deletion strains, locus YNL271C, strain bni1, stronger effect = lower value 0.993 | S. cerevisiae deletion strains, locus YNL298W, strain CLA4, stronger effect = lower value 0.997 | S. cerevisiae deletion strains, locus YNL307C, strain MCK1, stronger effect = lower value 0.992 | S. cerevisiae deletion strains, locus YNL322C, strain KRE1 (second series), stronger effect = lower value 1.01 | S. cerevisiae deletion strains, locus YNL322C, strain KRE1, stronger effect = lower value 1 | S. cerevisiae deletion strains, locus YNR049C, strain mso1, stronger effect = lower value 1.02 | S. cerevisiae deletion strains, locus YNR052C, strain pop2, stronger effect = lower value 1.01 | S. cerevisiae deletion strains, locus YOL012C, strain htz1 0.992 | S. cerevisiae deletion strains, locus YOL147C, strain pex11, stronger effect = lower value 0.993 | S. cerevisiae deletion strains, locus YOR001W, strain rrp6, stronger effect = lower value 1.04 | S. cerevisiae deletion strains, locus YOR061W, strain CKA2, stronger effect = lower value 1 | S. cerevisiae deletion strains, locus YOR069W, strain VPS5, stronger effect = lower value 0.991 | S. cerevisiae deletion strains, locus YOR070C, strain gyp1, stronger effect = lower value 1.02 | S. cerevisiae deletion strains, locus YOR080W, strain dia2, stronger effect = lower value 1.03 | S. cerevisiae deletion strains, locus YOR083W, strain WHI5, stronger effect = lower value 1.02 | S. cerevisiae deletion strains, locus YOR106W, strain vam3, stronger effect = lower value 1.04 | S. cerevisiae deletion strains, locus YOR136W, strain idh2, stronger effect = lower value 0.98 | S. cerevisiae deletion strains, locus YOR144C, strain elg1, stronger effect = lower value 1 | S. cerevisiae deletion strains, locus YOR184W, strain ser1, stronger effect = lower value 0.999 | S. cerevisiae deletion strains, locus YOR231W, strain MKK1, stronger effect = lower value 0.996 | S. cerevisiae deletion strains, locus YOR265W, strain rbl2, stronger effect = lower value 1.02 | S. cerevisiae deletion strains, locus YOR270C, strain vph1, stronger effect = lower value 1.03 | S. cerevisiae deletion strains, locus YOR290C, strain snf2, stronger effect = lower value 1.01 | S. cerevisiae deletion strains, locus YOR316C, strain cot1, stronger effect = lower value 0.995 | S. cerevisiae deletion strains, locus YPL051W, strain arl3, stronger effect = lower value 1.02 | S. cerevisiae deletion strains, locus YPL055C, strain LGE1, stronger effect = lower value 1.02 | S. cerevisiae deletion strains, locus YPL078C, strain atp4, stronger effect = lower value 1.02 | S. cerevisiae deletion strains, locus YPL106C, strain sse1, stronger effect = lower value 1 | S. cerevisiae deletion strains, locus YPL240C, strain hsp82, stronger effect = lower value 1.02 | S. cerevisiae deletion strains, locus YPL241C, strain CIN2, stronger effect = lower value 1 | S. cerevisiae deletion strains, locus YPL256C, strain CLN2, stronger effect = lower value 0.967 | S. cerevisiae deletion strains, locus YPR119W, strain clb2, stronger effect = lower value 0.986 | S. cerevisiae deletion strains, locus YPR141C, strain kar3, stronger effect = lower value 0.988 | S. cerevisiae deletion strains, locus YPR163C, strain tif3, stronger effect = lower value 0.996 | S. cerevisiae deletion strains, locus YPR167C, strain met16, stronger effect = lower value 0.989 | S. cerevisiae deletion strains, strain wtn01, stronger effect = lower value 0.945 | S. cerevisiae strains, strain wild type, stronger effect = lower value 1.02
